Assays:
Assay in all cases: yeast three-hybrid, YBZ-1, SC-Leu-His + 0.5 mM 3-AT, 4 days
Details in all cases: tags: N-Gal4 AD-HA kept; label: inside an RPR1-promoter hybrid RNA with tandem MS2 sites; ssRNA
[1] = molecular target: PUM1 PUF domain R5-RYG (Homo sapiens, UniProt Q14671 828-1176, C1007R;R1008Y;Q1011G)
In short: (§1)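 Pumilio-1 PUF domain libraries, randomized at the three base-contacting residues of each repeat, were co-expressed with matching RNA elements from a centromeric plasmid in strain YBZ-1, which carries a LexA–MS2 coat fusion and a HIS3 reporter. Transformants grew for four days on SC-Leu (input) or on SC-Leu-His + 0.5 mM 3-AT (selection), and the repeat regions were PCR-amplified and Illumina-sequenced. The interaction score is the log change in variant frequency from input to selection. That logarithm is base 2, with a pseudocount of 1 where a variant was absent.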

[2] = molecular target: PUM1 PUF domain R4-FGC (Homo sapiens, UniProt Q14671 828-1176, N971F;H972G;Q975C)
In short: as §1

[3] = molecular target: PUM1 PUF domain R3-FFL (Homo sapiens, UniProt Q14671 828-1176, C935F;R936F;Q939L)
In short: as §1

[4] = molecular target: PUM1 PUF domain R5-QKA (Homo sapiens, UniProt Q14671 828-1176, C1007Q;R1008K;Q1011A)
In short: as §1

[5] = molecular target: PUM1 PUF domain R5-KRF (Homo sapiens, UniProt Q14671 828-1176, C1007K;Q1011F)
In short: as §1

[6] = molecular target: PUM1 PUF domain R5-KGT (Homo sapiens, UniProt Q14671 828-1176, C1007K;R1008G;Q1011T)
In short: as §1

[7] = molecular target: PUM1 PUF domain R5-GYL (Homo sapiens, UniProt Q14671 828-1176, C1007G;R1008Y;Q1011L)
In short: as §1

[8] = molecular target: PUM1 PUF domain R5-WHR (Homo sapiens, UniProt Q14671 828-1176, C1007W;R1008H;Q1011R)
In short: as §1

[9] = molecular target: PUM1 PUF domain R3-RAC (Homo sapiens, UniProt Q14671 828-1176, C935R;R936A;Q939C)
In short: as §1

[10] = molecular target: PUM1 PUF domain R3-RCR (Homo sapiens, UniProt Q14671 828-1176, C935R;R936C;Q939R)
In short: as §1

## GGCUAGAACUAGUGGAUCCCCCGGCGCCCGGCGGCUCGAGCCCGGGUAAGUGUAAAUAGUCUGCAUGCCGCCGGGCGCCAUGCCUGCAGGUCGACUCUAGAAAACAUG
[1]
  binding signal: 2.94 log2 enrichment (interaction score)
[2]
  binding signal: 1 log2 enrichment (interaction score)
[3]
  binding signal: 3.27 log2 enrichment (interaction score)

## GGCUAGAACUAGUGGAUCCCCCGGCGCCCGGCGGCUCGAGCCCGGGUAAGUGUCAAUAGUCUGCAUGCCGCCGGGCGCCAUGCCUGCAGGUCGACUCUAGAAAACAUG
[4]
  binding signal: 2.79 log2 enrichment (interaction score)
[5]
  binding signal: 2.59 log2 enrichment (interaction score)
[1]
  binding signal: 5.09 log2 enrichment (interaction score)
[6]
  binding signal: 2.31 log2 enrichment (interaction score)
[7]
  binding signal: 0.48 log2 enrichment (interaction score)
[8]
  binding signal: 3.55 log2 enrichment (interaction score)

## GGCUAGAACUAGUGGAUCCCCCGGCGCCCGGCGGCUCGAGCCCGGGUAAGUGUACAUAGUCUGCAUGCCGCCGGGCGCCAUGCCUGCAGGUCGACUCUAGAAAACAUG
[2]
  binding signal: 0.93 log2 enrichment (interaction score)

## GGCUAGAACUAGUGGAUCCCCCGGCGCCCGGCGGCUCGAGCCCGGGUAAGUGUAAUUAGUCUGCAUGCCGCCGGGCGCCAUGCCUGCAGGUCGACUCUAGAAAACAUG
[9]
  binding signal: 4.24 log2 enrichment (interaction score)
[10]
  binding signal: 2.77 log2 enrichment (interaction score)

## GGCUAGAACUAGUGGAUCCCCCGGCGCCCGGCGGCUCGAGCCCGGGUAAGUGUAUAUAGUCUGCAUGCCGCCGGGCGCCAUGCCUGCAGGUCGACUCUAGAAAACAUG
[2]
  binding signal: 3.05 log2 enrichment (interaction score)

## GGCUAGAACUAGUGGAUCCCCCGGCGCCCGGCGGCUCGAGCCCGGGUAAGUGUUAAUAGUCUGCAUGCCGCCGGGCGCCAUGCCUGCAGGUCGACUCUAGAAAACAUG
[6]
  binding signal: 2.93 log2 enrichment (interaction score)
[7]
  binding signal: 7.41 log2 enrichment (interaction score)
[8]
  binding signal: 4.76 log2 enrichment (interaction score)
